These results are taken from PubChem BioAssay (NCI).

Test systems include NCI-H23 lung; NCI-H226 lung; NCI-H322M lung; HOP-62 NSCLC; NCI-H460 lung; HOP-92 NSCLC; NCI-H522 lung; A549/ATCC NSCLC; 786-0 renal; COLO 205 colon; DU-145 prostate; K-562 leukemia; MALME-3M melanoma; MDA-MB-231 breast; RXF 393 renal; SF-268 CNS; SF-295 CNS; SF-539 CNS; UACC-257 melanoma; M14 melanoma.
Common to all, as to assay: NCI-60 one-dose screen, 48 h (100 = growth as untreated, 0 = no growth, -100 = all killed)
What all share (settings): 10 µM unless noted

About 83,000 compounds went through this panel and 20% of them were active in at least one assay; those are over-represented in the sample as a whole.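 Cells were grown in 96-well plates and exposed to the test compound at a single concentration for 48 hours; results are reported as percent growth, with values below 10 considered active.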 A number with no mark means an inactive call. Calls of active or inactive are those of the source.

Take `CN1C(=O)/C(=C/c2ccc(C(=O)Nc3ncc(Cc4ccc(F)cc4)s3)cc2)SC1=S`: the growth in the experiment with NCI-H23 lung is 62.1%; in the experiment with NCI-H226 lung, 65.3%; in the experiment on NCI-H322M lung, 52%; in the experiment on HOP-62 NSCLC it was 44.9%; in the experiment on NCI-H460 lung, 20.2%; in the experiment on HOP-92 NSCLC, 44.2%. Also, the growth is 39% in the experiment on NCI-H522 lung; 46.8% in the experiment with A549/ATCC NSCLC; 51.9% with 786-0 renal; 72.3% in the experiment on COLO 205 colon; 38.8% in the experiment on DU-145 prostate; 44.7% in the experiment with K-562 leukemia. The growth was 47.1% in the experiment with MALME-3M melanoma; 56.2% in the experiment on MDA-MB-231 breast; 36.8% in the experiment with RXF 393 renal; 49.1% in the experiment on SF-268 CNS; 24.3% in the experiment with SF-295 CNS; 38.4% in the experiment on SF-539 CNS. In addition, the growth was 65.6% with UACC-257 melanoma and 19.6% in the experiment on M14 melanoma.
For the compound `CCNCc1ccc(O)c2ncccc12`, the growth with NCI-H23 lung was 24.1%; in the experiment with NCI-H226 lung, 62.4%; in the experiment on NCI-H322M lung, 38%; in the experiment with HOP-62 NSCLC, 27.8%; in the experiment on NCI-H460 lung it was 20%; with HOP-92 NSCLC, -8.24% (active). Also, the growth in the experiment on NCI-H522 lung was 8.59% (active); in the experiment with A549/ATCC NSCLC, 17.6%; with 786-0 renal, 39.6%; in the experiment with COLO 205 colon it was 80.7%; in the experiment with DU-145 prostate, 37%; in the experiment with K-562 leukemia, 13.9%. For the same compound, the growth in the experiment on MALME-3M melanoma is 60.6%; in the experiment with MDA-MB-231 breast it was 46.9%; in the experiment with RXF 393 renal, 60.3%; in the experiment with SF-268 CNS, 35.2%; with SF-295 CNS it was 39.9%; with SF-539 CNS, 25.1%. The values for the growth in the experiment with UACC-257 melanoma and with M14 melanoma were 9.76% (active) and 33.8%, respectively.
`CC1(C)CC[C@]2(C(=O)O)CC[C@]3(C)C(=CC[C@@H]4[C@@]5(C)C[C@@H](Cc6cn([C@@H]7O[C@H](CO)[C@@H](O)[C@H](O)[C@H]7O)nn6)[C@H](O)C(C)(C)[C@@H]5CC[C@]43C)[C@@H]2C1`: the growth in the experiment on NCI-H23 lung is 104%; in the experiment on NCI-H226 lung it was 98.3%; with NCI-H322M lung, 97.4%; in the experiment with HOP-62 NSCLC, 89.2%; with NCI-H460 lung it was 106%; in the experiment on HOP-92 NSCLC, 102%. In addition, the growth with NCI-H522 lung is 106%; with A549/ATCC NSCLC, 85%; with 786-0 renal it was 95.8%; in the experiment with COLO 205 colon, 113%; with DU-145 prostate, 112%; with K-562 leukemia, 90%. Further, the growth is 112% with MALME-3M melanoma; 97.2% in the experiment with MDA-MB-231 breast; 106% with RXF 393 renal; 103% with SF-268 CNS; 99.3% in the experiment with SF-295 CNS; 101% in the experiment on SF-539 CNS. Also, the growth in the experiment on UACC-257 melanoma was 88.8%; in the experiment on M14 melanoma, 97.5%.
With `Cn1c(=O)c2c(nc(NC3=NS(=O)(=O)c4ccccc43)n2Cc2ccccc2)n(C)c1=O`, the growth in the experiment with NCI-H23 lung is 92.5%; in the experiment with NCI-H226 lung it was 88.5%; in the experiment with NCI-H322M lung, 101%; in the experiment with HOP-62 NSCLC, 93.4%; in the experiment on NCI-H460 lung it was 102%; with HOP-92 NSCLC, 94%. In addition, the growth in the experiment on NCI-H522 lung is 94.1%; in the experiment with A549/ATCC NSCLC, 102%; in the experiment with 786-0 renal, 101%; in the experiment with COLO 205 colon, 120%; in the experiment on DU-145 prostate it was 108%; with K-562 leukemia it was 104%. For the same compound, the growth with MALME-3M melanoma was 109%; in the experiment on MDA-MB-231 breast, 90.4%; in the experiment with RXF 393 renal, 78.3%; with SF-268 CNS it was 96.7%; in the experiment with SF-295 CNS it was 103%; with SF-539 CNS it was 100%. Besides, the growth in the experiment with UACC-257 melanoma was 109%; with M14 melanoma, 106%.
Turning to `O=S(=O)(c1ccccc1)N1CCCN(c2nc(-c3ccccc3)nc3nc(-c4ccccc4)oc23)CC1`, the growth with NCI-H23 lung was 107%; in the experiment with NCI-H226 lung, 109%; in the experiment on NCI-H322M lung it was 96%; in the experiment on HOP-62 NSCLC it was 104%; in the experiment with NCI-H460 lung, 110%; in the experiment with HOP-92 NSCLC it was 105%. Further, the growth in the experiment on NCI-H522 lung was 98.5%; in the experiment on A549/ATCC NSCLC, 105%; in the experiment with 786-0 renal, 102%; in the experiment on COLO 205 colon, 116%; in the experiment with DU-145 prostate, 119%; in the experiment on K-562 leukemia it was 110%. Also, the growth with MALME-3M melanoma was 105%; with MDA-MB-231 breast, 108%; with RXF 393 renal, 115%; in the experiment on SF-268 CNS it was 111%; in the experiment on SF-295 CNS, 105%; in the experiment on SF-539 CNS it was 104%. The growth with UACC-257 melanoma and with M14 melanoma was 109% each time.
Regarding `Oc1c(I)cc(-c2nc3ccccc3s2)cc1CN(Cc1ccccn1)Cc1ccccn1`, the growth in the experiment on NCI-H23 lung is 18.3%; with NCI-H226 lung, 10.5%; in the experiment with NCI-H322M lung it was 15.9%; with HOP-62 NSCLC, 15.7%; in the experiment with NCI-H460 lung it was 1.59% (active); in the experiment with HOP-92 NSCLC it was 0.23% (active). Further, the growth with NCI-H522 lung was 4.12% (active); in the experiment with A549/ATCC NSCLC, 4.74% (active); in the experiment on 786-0 renal, 2.78% (active); in the experiment on COLO 205 colon, 14.3%; in the experiment with DU-145 prostate, 28.1%; in the experiment with K-562 leukemia, 13.1%. Also, the growth with MALME-3M melanoma is 11.5%; with MDA-MB-231 breast it was 34.9%; in the experiment on RXF 393 renal it was 33.3%; with SF-268 CNS, 20.8%; in the experiment with SF-295 CNS it was 18.5%; in the experiment on SF-539 CNS, 4.13% (active). Further, the growth with UACC-257 melanoma was 0.435% (active); with M14 melanoma, -27.5% (active).
As for `COc1cc2oc(-c3cccc(NC(=O)c4ccc5c(c4)OCO5)c3)cc(=O)c2c(OC)c1OC`, the growth in the experiment with NCI-H23 lung was 52.9%; in the experiment with NCI-H226 lung, 65.7%; in the experiment with NCI-H322M lung it was 43.5%; in the experiment with HOP-62 NSCLC, 54.4%; with NCI-H460 lung, 27.2%; in the experiment on HOP-92 NSCLC, -6.11% (active). Further, the growth in the experiment with NCI-H522 lung was 36.7%; in the experiment on A549/ATCC NSCLC, 51.3%; with 786-0 renal, 19.5%; in the experiment with COLO 205 colon, 68.1%; in the experiment on DU-145 prostate, 52.9%; in the experiment on K-562 leukemia it was 17.4%. Moreover, the growth with MALME-3M melanoma was 76.4%; with MDA-MB-231 breast it was 64.3%; in the experiment on RXF 393 renal, 46.5%; in the experiment with SF-268 CNS it was 48.1%; in the experiment on SF-295 CNS, 53.9%; in the experiment on SF-539 CNS it was 57%. In addition, the growth is 77.3% in the experiment with UACC-257 melanoma and 49.3% in the experiment with M14 melanoma.
On to `COc1ccc(C2=Nc3c(N)ncnc3NC(c3cccc(Nc4ccnc5cc(C(F)(F)F)ccc45)c3)C2)cc1` (stereo not given), for which the growth in the experiment with NCI-H23 lung is 70.1%; with NCI-H226 lung it was 64.2%; in the experiment with NCI-H322M lung, 81.3%; in the experiment with HOP-62 NSCLC it was 63.7%; with NCI-H460 lung it was 70.9%; in the experiment with HOP-92 NSCLC it was 31.4%. Further, the growth in the experiment on NCI-H522 lung was 69.6%; in the experiment on A549/ATCC NSCLC, 59.8%; with 786-0 renal, 59.4%; in the experiment on COLO 205 colon, 62.4%; in the experiment on DU-145 prostate, 80.2%; with K-562 leukemia, 15.5%. The growth in the experiment with MALME-3M melanoma is 72.3%; in the experiment with MDA-MB-231 breast it was 46.3%; in the experiment with RXF 393 renal it was 41%; with SF-268 CNS, 56.9%; with SF-295 CNS, 61.9%; with SF-539 CNS it was 70%. In addition, the values for the growth with UACC-257 melanoma and with M14 melanoma were 74.9% and 66%, respectively.
